# Structures can show the parent of a compound that is named as a salt.
# Tested on: HL-1
# Experiment: relative cell viability (CellTiter-Glo) vs DMSO control (% of DMSO control); higher = more viable cells
# Method in brief: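 HL-1 mouse atrial cardiomyocytes were plated in 384-well plates at 1000 cells per well together with compounds at 40, 200, 1000 or 5000 nM in 0.01% DMSO. One day later, cells went to a hypoxic workstation (1% O2) for 48 h, then were reoxygenated for 24 h in a normal incubator, or stayed in normoxia for the same time. Cell viability was read by CellTiter-Glo luminescence and normalised to vehicle-treated control cells.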
# [1] = oxygen condition: hypoxia 48 h (1% O2) + reoxygenation 24 h, 40 nM
# [2] = oxygen condition: hypoxia 48 h (1% O2) + reoxygenation 24 h, 200 nM
# [3] = oxygen condition: hypoxia 48 h (1% O2) + reoxygenation 24 h, 1000 nM
# [4] = oxygen condition: hypoxia 48 h (1% O2) + reoxygenation 24 h, 5000 nM
# [5] = oxygen condition: normoxia 72 h, 40 nM
# [6] = oxygen condition: normoxia 72 h, 200 nM
# [7] = oxygen condition: normoxia 72 h, 1000 nM
# [8] = oxygen condition: normoxia 72 h, 5000 nM
Structure (SMILES),relative cell viability [1],relative cell viability [2],relative cell viability [3],relative cell viability [4],relative cell viability [5],relative cell viability [6],relative cell viability [7],relative cell viability [8]
CO[C@H]1C[C@@H]2CC[C@@H](C)[C@@](O)(O2)C(=O)C(=O)N2CCCC[C@H]2C(=O)O[C@H]([C@H](C)C[C@@H]2CC[C@@H](OC(=O)C(C)(CO)CO)[C@H](OC)C2)CC(=O)[C@H](C)/C=C(\C)[C@@H](O)[C@@H](OC)C(=O)[C@H](C)C[C@H](C)/C=C/C=C/C=C/1C [Temsirolimus],70.7,67.6,74.2,61.7,60.2,67.5,81.1,44
O=NN(CCCl)C(=O)NC1CCCCC1 [Lomustine],90.8,100,93.4,66.3,108,96.2,102,67
N=C(N)NC(=O)c1nc(Cl)c(N)nc1N [Amiloride hydrochloride dihydrate],101,106,107,118,101,102,106,111
CC(C)(C#N)c1cc(Cn2cncn2)cc(C(C)(C)C#N)c1 [Anastrozole],94.2,99.5,57.7,34.5,100,93.2,87.9,22.4
O=c1c(-c2ccc(O)cc2)coc2cc(O)cc(O)c12 [Genistein],104,106,113,110,111,104,106,111
CC[C@@H]1/C=C(\C)C[C@H](C)C[C@H](OC)[C@H]2O[C@@](O)(C(=O)C(=O)N3CCCC[C@H]3C(=O)O[C@H](/C(C)=C/[C@@H]3CC[C@H](Cl)[C@H](OC)C3)[C@H](C)[C@@H](O)CC1=O)[C@H](C)C[C@@H]2OC [Pimecrolimus],98.7,93.8,101,104,96.8,99.1,94.7,106
CN(C)CCCN1c2ccccc2Sc2ccc(C(F)(F)F)cc21 [Triflupromazine HCl],98.8,105,102,106,102,99.3,101,106
O=C(c1cc(Cc2n[nH]c(=O)c3ccccc23)ccc1F)N1CCN(C(=O)C2CC2)CC1 [Olaparib],86.7,84.4,76.2,61.1,79,86.6,70.1,60
Oc1ccc(OCc2ccccc2)cc1 [Monobenzone],99.6,114,110,103,107,104,108,99.8
COc1ccc2cc1Oc1ccc(cc1)C[C@H]1c3c(cc4c(c3Oc3cc5c(cc3OC)CCN(C)[C@@H]5C2)OCO4)CCN1C [Cepharanthine],98.8,91.7,87,49.8,99.4,86.8,87.5,11.3
COc1ccc2cccc(CCNC(C)=O)c2c1 [Agomelatine],96.1,109,84.5,113,94.3,90.4,132,111
O=C[C@H](O)[C@@H](O)[C@H](O)CO [Xylose],106,102,103,111,107,105,112,111
CS(=O)(=O)CCNCc1ccc(-c2ccc3ncnc(Nc4ccc(OCc5cccc(F)c5)c(Cl)c4)c3c2)o1 [Lapatinib Ditosylate],107,116,116,84.4,107,115,122,61.7
Clc1ccccc1CN1CCc2sccc2C1 [Ticlopidine HCl],96.8,94.8,97,103,94.9,97.1,95.5,108
Cc1cc(C#N)cc(C)c1Oc1nc(Nc2ccc(C#N)cc2)nc(N)c1Br [Etravirine],106,103,109,111,108,111,115,110
O=S(=O)(O)c1cc(O)ccc1O [Ethamsylate],105,101,105,109,96.6,101,96.8,107
